In the supplement of paper PMC13380429:

Tested on: Vero E6 infected with SARS-CoV-2
Assay: inhibition of SARS-CoV-2 cytopathic effect; higher = more antiviral protection, active = above 15
Settings: 48 h

Measured: inhibition of SARS-CoV-2 cytopathic effect

CCCCc1nc(C)c(CC(=S)N(C)C)c(=O)n1Cc1ccc(-c2ccccc2-c2nnn[nH]2)cc1 [fimasartan]
inactive: 1 nM 0.68% | 8.33 nM -0.83% | 100 nM -1.61% | 833.33 nM 1.46% | 10000 nM -0.45%

O=C(NCc1ccccc1)OCCO [buramate]
inactive: 1 nM -3.11% | 8.33 nM -3.15% | 100 nM -10.9% | 833.33 nM 1.79% | 10000 nM 0.54%

CCC(=O)N[C@@H]1Cc2ccccc2[C@H](c2ccccc2)C1
inactive: 1 nM 1.13% | 8.33 nM 2.8% | 100 nM 2.79% | 833.33 nM 3.72% | 10000 nM 2.13%

OC1(c2ccc(Cl)c(C(F)(F)F)c2)CCN(CCCC(c2ccc(F)cc2)c2ccc(F)cc2)CC1 [penfluridol]
active: 10000 nM 33.9%
inactive: 1 nM -1.2% | 8.33 nM 2.8% | 100 nM 1.5% | 833.33 nM -2.41%

C#Cc1cccc(Nc2ncnc3cc(OCCOC)c(OCCOC)cc23)c1 [erlotinib]
inactive: 1 nM -0.8% | 8.33 nM -0.26% | 100 nM -1.96% | 833.33 nM -4.63% | 10000 nM -14.6%

N#CC1(c2ccc(NC(=O)c3cccnc3NCc3ccncc3)cc2)CCCC1 [apatinib]
inactive: 1 nM 1.27% | 8.33 nM 0.67% | 100 nM 0.81% | 833.33 nM 0.23% | 10000 nM -0.18%

Cc1c(N)nc([C@H](CC(N)=O)NC[C@H](N)C(N)=O)nc1C(=O)N[C@H](C(=O)N[C@H](C)[C@@H](O)[C@H](C)C(=O)N[C@H](C(=O)NCCc1nc(-c2nc(C(=O)NCCC[S+](C)C)cs2)cs1)[C@@H](C)O)[C@@H](OC1OC(CO)C(O)C(O)C1OC1OC(CO)C(O)C(OC(N)=O)C1O)c1cnc[nH]1 (stereo not given in full) [bleomycin]
inactive: 1 nM -3.91% | 8.33 nM -1.18% | 100 nM -1.47% | 833.33 nM -11.3% | 10000 nM -21.5%

NC(=O)c1cc([N+](=O)[O-])cc([N+](=O)[O-])c1 [nitromide]
inactive: 1 nM 0.52% | 8.33 nM 1.05% | 100 nM 1.48% | 833.33 nM 0.38% | 10000 nM -0.05%

COc1cccc(OC)c1-c1cc(C(=O)N[C@@H](CC(C)C)C(=O)O)nn1-c1ccnc2cc(Cl)ccc12
inactive: 1 nM 2.48% | 8.33 nM 1.4% | 100 nM -0.45% | 833.33 nM -0.64% | 10000 nM -0.46%

C#Cc1cccc(Nc2ncnc3cc(OCCOC)c(OCCO)cc23)c1
inactive: 1 nM 2.26% | 8.33 nM -0.66% | 100 nM -2.61% | 833.33 nM -4.18% | 10000 nM -8.66%

C=C1C(=O)[C@]23[C@H](O)[C@H]1CC[C@H]2[C@@]12CO[C@]3(O)[C@@H](O)[C@@H]1C(C)(C)CC[C@@H]2O [Oridonin (Isodonol)]
active: 10000 nM 43.5%
inactive: 1 nM -0.74% | 8.33 nM 1.14% | 100 nM 0.8% | 833.33 nM 3.78%

CS(=O)(=O)CCNCc1nc(-c2ccc3ncnc(Nc4ccc(OCc5cccc(F)c5)c(Cl)c4)c3c2)cs1
inactive: 1 nM 1.4% | 8.33 nM 3.81% | 100 nM 0.15% | 833.33 nM -4.71% | 10000 nM -4.14%

COc1cc(NC(C)CCCN)c2ncccc2c1 (stereo not given) [primaquine]
inactive: 1 nM 1.68% | 8.33 nM 2.25% | 100 nM 0.83% | 833.33 nM 1.27% | 10000 nM 3.23%

CN1CCN(CCCN2c3ccccc3Sc3ccc(S(=O)(=O)N(C)C)cc32)CC1 [thioproperazine]
inactive: 1 nM 0.81% | 8.33 nM 6.36% | 100 nM 5.52% | 833.33 nM 0.03% | 10000 nM 1.7%

Nc1ncn([C@@H]2O[C@H](CO)[C@@H](O)[C@H]2O)c(=O)n1 [azacitidine]
inactive: 1 nM -3.6% | 8.33 nM 0.66% | 100 nM 0.98% | 833.33 nM -0.22% | 10000 nM 0.95%

O=C(NCCN1CCOCC1)c1ccc(Cl)cc1 [moclobemide]
inactive: 1 nM 1.23% | 8.33 nM 2.39% | 100 nM 0.11% | 833.33 nM -2.19% | 10000 nM -0.2%

CCN1C[C@H](C)n2c(c(O)c3c(=O)n(Cc4ccc(F)c(Cl)c4)nc(C(=O)NC)c32)C1=O
inactive: 1 nM -0.8% | 8.33 nM 0.13% | 100 nM -1.06% | 833.33 nM 0.69% | 10000 nM -2.34%

Clc1ccccc1C(c1ccccc1)(c1ccccc1)n1ccnc1 [clotrimazole]
inactive: 1 nM -0.06% | 8.33 nM -0.06% | 100 nM -0.28% | 833.33 nM 0.61% | 10000 nM 2.73%

COC(=O)[C@@H](N)CCCNC(=N)N[N+](=O)[O-]
inactive: 1 nM 0.94% | 8.33 nM -2.09% | 100 nM -1.83% | 833.33 nM -3.06% | 10000 nM -0.4%

CCc1ccc(CCOc2ccc(CC3SC(=O)NC3=O)cc2)nc1 (stereo not given) [pioglitazone]
inactive: 1 nM -1.62% | 8.33 nM 1.34% | 100 nM 1.49% | 833.33 nM -8.11% | 10000 nM 1.27%

COc1ccc(-n2[nH]c3c4c(ncc3c2=O)CCCCC4)cc1
inactive: 1 nM 0.69% | 8.33 nM 0.11% | 100 nM -0.83% | 833.33 nM 1.15% | 10000 nM -1.86%

C#C[C@]1(O)CC[C@H]2[C@@H]3CCC4=CC(=O)CCC4=C3C=C[C@@]21CC [gestrinone]
inactive: 1 nM 1.67% | 8.33 nM 0.8% | 100 nM 4.87% | 833.33 nM 3.58% | 10000 nM 5.58%

Cn1cc(-c2ccc3nnc(C(F)(F)c4ccc5ncccc5c4)n3n2)cn1
inactive: 1 nM 0.45% | 8.33 nM 2.96% | 100 nM 4.23% | 833.33 nM 0.5% | 10000 nM 6.76%

Fc1ccc(CNc2ncnc3ccc(F)cc23)cc1 [spautin-1]
inactive: 1 nM -1.85% | 8.33 nM -0.71% | 100 nM -0.05% | 833.33 nM -0.85% | 10000 nM -1.95%

O=C(O)c1nn(Cc2ccc(Cl)cc2Cl)c2ccccc12 [lonidamine]
inactive: 1 nM -0.69% | 8.33 nM 0.67% | 100 nM 0.81% | 833.33 nM 1.31% | 10000 nM -0.94%

O=C1C(O)=C([C@H]2CC[C@H](c3ccc(Cl)cc3)CC2)C(=O)c2ccccc21 [atovaquone]
inactive: 1 nM 0.09% | 8.33 nM -1.67% | 100 nM -3.09% | 833.33 nM -1.77% | 10000 nM -9.21%

C[C@]12Cc3c[nH]nc3C[C@@H]1CC[C@@H]1[C@@H]2CC[C@@]2(C)[C@H]1CC[C@]2(C)O [stanozolol]
inactive: 1 nM -3.58% | 8.33 nM -5.17% | 100 nM -4.66% | 833.33 nM -3.19% | 10000 nM -5.61%

CN(C)CCC(c1ccc(Br)cc1)c1ccccn1 (stereo not given) [brompheniramine]
inactive: 1 nM 4.45% | 8.33 nM 3.77% | 100 nM -3.1% | 833.33 nM -0.09% | 10000 nM -4.65%

O[C@@H](Cc1ccncc1)C(Cl)(Cl)Cl
inactive: 1 nM 0.9% | 8.33 nM 1.38% | 100 nM 3.16% | 833.33 nM 0.72% | 10000 nM 0.84%

N#Cc1cc(-c2n[nH]c(-c3ccncc3)n2)ccn1 [topiroxostat]
inactive: 1 nM 0.4% | 8.33 nM 0.34% | 100 nM 3.87% | 833.33 nM -0.47% | 10000 nM 0.11%

COC[C@@H](NC(C)=O)C(=O)NCc1ccccc1 [Lacosamide]
inactive: 1 nM -11.7% | 8.33 nM -10.6% | 100 nM -8.79% | 833.33 nM -10.4% | 10000 nM -12.7%

Cn1cnc(N)c2ncnc1-2 [3-methyladenine]
inactive: 1 nM -3.13% | 8.33 nM -1.71% | 100 nM -2.68% | 833.33 nM -0.52% | 10000 nM -1.76%

CC1(COc2ccc3c(c2)ncn3-c2ccc3cccc(N4CCC(N)CC4)c3n2)COC1 [crenolanib]
inactive: 1 nM -0.58% | 8.33 nM 1.15% | 100 nM 2.74% | 833.33 nM 2.21% | 10000 nM 0.74%

O=C(CCCCCN1C(=O)c2cccc3cccc(c23)C1=O)NO [scriptaid]
inactive: 1 nM 4.82% | 8.33 nM 3.4% | 100 nM -3.14% | 833.33 nM -13.6% | 10000 nM -24.8%

CC(=O)Nc1ccc(OCC(O)CNC(C)C)cc1 (stereo not given) [practolol]
inactive: 1 nM 0.44% | 8.33 nM 0.3% | 100 nM 0.26% | 833.33 nM 2.84% | 10000 nM 5.44%

CCCCCCCCCCC(=O)O[C@H]1CC[C@H]2[C@@H]3CCC4=CC(=O)CC[C@]4(C)[C@H]3CC[C@]12C [Testosterone (undecanoate)]
inactive: 1 nM 1.81% | 8.33 nM 0.82% | 100 nM 0.37% | 833.33 nM 0.31% | 10000 nM 0.21%

COC1CCN(C(=O)c2cc(Cc3n[nH]c(=O)c4ccccc34)ccc2F)CC1
inactive: 1 nM -0.72% | 8.33 nM 7.33% | 100 nM 4.58% | 833.33 nM 3.41% | 10000 nM 4.58%

c1ccc2c(c1)[I+]c1ccccc1-2 [diphenyleneiodonium]
inactive: 1 nM 0.63% | 8.33 nM 1.31% | 100 nM -0.64% | 833.33 nM -1.09% | 10000 nM 0.37%

OCCCNc1ccccc1 [3-anilinopropan-1-ol]
inactive: 1 nM -0.17% | 8.33 nM 2.09% | 100 nM -0.59% | 833.33 nM -0.07% | 10000 nM 1.39%
